Data on 27 compounds can be found in PubChem BioAssay.

Calls of active or inactive are those of the source.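 Rule for the calls, unless noted: active = compounds killing one labelled cell type while sparing the other, by normalised counts and ratio limits, not self-fluorescent; inactive = the rest.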

The target in test [1] is 6-phosphogluconate dehydrogenase, decarboxylating (Homo sapiens) (UniProt P52209). Kind of test: inhibition of human phosphogluconate dehydrogenase – biochemical, recombinant enzyme, NADPH absorbance, primary screen (AID 1159550;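 active = at least 20% inhibition of 6-phosphogluconate dehydrogenase activity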). The following applies: recombinant 6PGD, NADPH absorbance 341 nm; at 10 µM; stronger effect = higher value.
Test [2] can be described thus: EMT-state selective cytotoxicity in co-culture – imaging, PC-3E GFP, TEM4-18 mCherry, primary screen (AID 1345086).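 For all read-outs here: cells exposed to compound for 72 h before imaging.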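 For red/green cell ratio (normalised): normalised mesenchymal count divided by normalised epithelial count so high means epithelial killing.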 The following applies: PC-3E GFP / TEM4-18 mCherry co-culture, imaging cell counts, at 1 µM; for red/green cell ratio (normalised): actives lie on both sides, counts scaled to control wells, 1 = unselective.
Test [3] addresses Mitogen-activated protein kinase 7 (Homo sapiens) (UniProt Q13164). Kind of test: Gal4-ERK5 driven luciferase induction – cell-based, HTS, primary screen (AID 1508626;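 active = luciferase signal above three times the same-plate solvent-only control wells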;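 note: luciferase driven by Gal4-ERK5 fusion binding five Gal4 sites before minimal TATA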). The following applies: HeLa Gal4-ERK5 transactivation, 18 h, at 5 µM, stronger effect = higher value.
Setting [4] is: measured here: epithelial PC-3E GFP cell survival.
The mark [5] stands for this setting: measured here: mesenchymal TEM4-18 mCherry cell survival.

Mitogen-activated protein kinase 7 (Homo sapiens), sequence (Q13164 whole entry, looked up, the tested form may be a part): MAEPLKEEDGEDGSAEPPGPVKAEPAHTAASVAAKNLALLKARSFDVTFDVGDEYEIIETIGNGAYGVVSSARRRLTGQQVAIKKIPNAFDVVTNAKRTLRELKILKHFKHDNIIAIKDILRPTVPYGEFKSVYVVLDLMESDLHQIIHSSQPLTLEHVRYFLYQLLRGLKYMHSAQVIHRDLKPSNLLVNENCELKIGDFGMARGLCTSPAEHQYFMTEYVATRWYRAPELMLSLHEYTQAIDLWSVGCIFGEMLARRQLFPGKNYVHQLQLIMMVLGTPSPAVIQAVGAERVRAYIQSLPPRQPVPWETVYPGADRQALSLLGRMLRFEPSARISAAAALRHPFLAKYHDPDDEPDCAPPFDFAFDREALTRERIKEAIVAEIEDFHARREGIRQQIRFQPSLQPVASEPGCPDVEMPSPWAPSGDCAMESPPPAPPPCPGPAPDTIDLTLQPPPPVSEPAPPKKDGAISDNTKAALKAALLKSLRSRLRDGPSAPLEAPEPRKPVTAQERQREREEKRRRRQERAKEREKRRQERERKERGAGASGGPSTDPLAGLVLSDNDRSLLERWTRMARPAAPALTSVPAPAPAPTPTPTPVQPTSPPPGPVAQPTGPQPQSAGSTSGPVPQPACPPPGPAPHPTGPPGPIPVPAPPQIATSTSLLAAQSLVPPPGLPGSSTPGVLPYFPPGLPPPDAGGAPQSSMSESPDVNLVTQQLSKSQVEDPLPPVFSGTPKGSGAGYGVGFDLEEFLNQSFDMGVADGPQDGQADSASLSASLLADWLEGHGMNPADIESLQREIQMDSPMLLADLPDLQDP
6-phosphogluconate dehydrogenase, decarboxylating (Homo sapiens), sequence (P52209 whole entry, looked up): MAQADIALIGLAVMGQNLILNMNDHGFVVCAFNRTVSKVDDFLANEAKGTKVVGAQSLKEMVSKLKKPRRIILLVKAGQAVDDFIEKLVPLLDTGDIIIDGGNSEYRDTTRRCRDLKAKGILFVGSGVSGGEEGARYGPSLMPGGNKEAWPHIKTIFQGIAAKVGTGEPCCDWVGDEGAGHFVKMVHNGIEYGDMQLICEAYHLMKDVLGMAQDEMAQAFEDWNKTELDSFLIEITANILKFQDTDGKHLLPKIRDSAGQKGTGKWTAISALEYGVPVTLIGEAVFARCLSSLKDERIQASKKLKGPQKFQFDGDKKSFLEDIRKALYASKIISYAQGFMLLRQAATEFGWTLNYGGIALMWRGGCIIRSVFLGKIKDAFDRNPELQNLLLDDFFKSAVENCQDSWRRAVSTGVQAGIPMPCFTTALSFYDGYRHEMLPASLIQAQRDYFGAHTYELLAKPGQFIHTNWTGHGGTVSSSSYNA

What is called inhibition is the relative decrease from the control value, in per cent. As to `COc1cccc(O)c1O`, the inhibition in test [1] was -0.395% (inactive). Besides, the red/green cell ratio (normalised) in test [2] is 0.97 (inactive). Also, the normalised cell number in test [2] (setting [4]) stood at 0.99; in test [2] (setting [5]), 0.96. Further, in test [3], the luciferase signal was 52 AU (inactive).

Consider `COc1c(O)cc2oc3cc(O)c(CC=C(C)C)c(O)c3c(=O)c2c1CC=C(C)C`, for which, in test [1], the inhibition is 11.6% (inactive). Moreover, the red/green cell ratio (normalised) in test [2] was 0.81 (inactive). Moreover, the normalised cell number in test [2] (setting [4]) turned out to be 1.13; in test [2] (setting [5]), 0.91. Also, the luciferase signal in test [3] was 40 AU (inactive).

For the compound `C=C1[C@H]2CC[C@@]3(C)[C@H](c4ccoc4)OC(=O)C[C@]13O[C@H]1C[C@H](O)C(C)(C)[C@H](CC(=O)OC)[C@]12C`, the inhibition in test [1] was -1.87% (inactive). For the same compound, the red/green cell ratio (normalised) in test [2] was 1.12 (inactive). Besides, the figures for the normalised cell number in test [2] (setting [4]) and in test [2] (setting [5]) were 0.91 and 1.02, respectively. Besides, the luciferase signal in test [3] is 8 AU (inactive).

For the compound `Cc1cc(O)c(C=O)c(O)c1C(=O)O`, the inhibition in test [1] is 15% (inactive). For the same compound, the red/green cell ratio (normalised) in test [2] is 0.84 (inactive). Moreover, the results for the normalised cell number in test [2] (setting [4]) and in test [2] (setting [5]) were 1.14 and 0.95, respectively. Besides, in test [3], the luciferase signal is 120 AU (inactive).

Turning to `C=CC(C)(O)CC/C=C(\C)CCC=C(C)C` (stereo not given), the inhibition in test [1] is -3.52% (inactive). Further, in test [2], the red/green cell ratio (normalised) is 1.02 (inactive). The results for the normalised cell number in test [2] (setting [4]) and in test [2] (setting [5]) were 0.95 and 0.98, respectively. Further, the luciferase signal in test [3] is 68 AU (inactive).

As to `CC(=O)O[C@@H]1CC[C@@]2(C)C(C[C@@H](OC(C)=O)[C@@]3(C)C4=CC(=O)O[C@@H](c5ccoc5)[C@]4(C)CCC23)C1(C)C` (stereo not given in full), the inhibition in test [1] was -14.7% (inactive). For the same compound, the red/green cell ratio (normalised) in test [2] was 0.98 (inactive). The normalised cell number in test [2] (setting [4]) amounted to 1.08; in test [2] (setting [5]), 1.06. Besides, in test [3], the luciferase signal was 56 AU (inactive).

With `C=CC(C1=CC(=O)C(OC)=CC1=O)c1ccccc1` (stereo not given), the inhibition in test [1] is -2.35% (inactive). Further, the red/green cell ratio (normalised) in test [2] was 1.14 (inactive). For the same compound, the normalised cell number worked out at 0.95 in test [2] (setting [4]) and 1.08 in test [2] (setting [5]). Besides, the luciferase signal in test [3] was 60 AU (inactive).

As for `COc1cc2ccc(=O)oc2c(OC)c1OC`, in test [1], the inhibition was 1.65% (inactive). Moreover, the red/green cell ratio (normalised) in test [2] was 0.93 (inactive). For the same compound, the figures for the normalised cell number in test [2] (setting [4]) and in test [2] (setting [5]) were 0.81 and 0.75, respectively. The luciferase signal in test [3] is 16 AU (inactive).

For the compound `O=C1c2ccccc2C(=O)c2c(O)c(O)cc(O)c21`, the inhibition in test [1] was 17.9% (inactive). In addition, in test [2], the red/green cell ratio (normalised) is 1.09 (inactive). Besides, the normalised cell number in test [2] (setting [4]) amounted to 0.94; in test [2] (setting [5]), 1.02. For the same compound, the luciferase signal in test [3] is 100 AU (inactive).

Regarding `COc1cc2c(cc1OC)C1(O)C(=O)c3ccc(O)c(C(=O)O)c3OC1CO2` (stereo not given), the inhibition in test [1] was 11.5% (inactive). In addition, the red/green cell ratio (normalised) in test [2] was 1 (inactive). Further, the normalised cell number in test [2] (setting [4]) and in test [2] (setting [5]) was 1.11 each time. For the same compound, the luciferase signal in test [3] was 16 AU (inactive).

Turning to `CC(=O)O[C@H]1CCC2(C)C3=C(CCC2C1(C)C)[C@]1(C)CCC(C(C)CCC=C(C)C)[C@@]1(C)CC3` (stereo not given in full), the inhibition in test [1] was 12.8% (inactive). Besides, the red/green cell ratio (normalised) in test [2] was 0.97 (inactive). Besides, the normalised cell number in test [2] (setting [4]) worked out at 0.86; in test [2] (setting [5]), 0.83. Moreover, the luciferase signal in test [3] is 52 AU (inactive).

Regarding `C#CCCCCCCCCCCCC(O)CC(O)CO` (stereo not given), the inhibition in test [1] was 6.35% (inactive). The red/green cell ratio (normalised) in test [2] is 0.88 (inactive). Moreover, the normalised cell number in test [2] (setting [4]) came to 0.94; in test [2] (setting [5]), 0.82. For the same compound, the luciferase signal in test [3] is 52 AU (inactive).

For the compound `OC[C@@H](O)[C@@H](O[C@@H]1O[C@H](CO)[C@@H](O)[C@H](O)[C@H]1O)[C@H](O)[C@@H](O)CO`, the inhibition in test [1] is 10.6% (inactive). Moreover, in test [2], the red/green cell ratio (normalised) is 0.88 (inactive). For the same compound, the normalised cell number amounted to 1.03 in test [2] (setting [4]) and 0.9 in test [2] (setting [5]). The luciferase signal in test [3] was 208 AU (inactive).

`CC(C)c1c(O)c(-c2cc3c(c(C(C)C)c2O)CCC2C(C)(C)CCC[C@]32C)cc2c1CCC1C(C)(C)CCC[C@]21C` (stereo not given in full): in test [1], the inhibition was -2.25% (inactive). The red/green cell ratio (normalised) in test [2] is 1 (inactive). For the same compound, the normalised cell number in test [2] (setting [4]) and in test [2] (setting [5]) was 1.03 in each case. In addition, the luciferase signal in test [3] is 40 AU (inactive).

As to `COc1cc(O)ccc1C(C)=O`, the inhibition in test [1] was 12.4% (inactive). For the same compound, the red/green cell ratio (normalised) in test [2] is 0.96 (inactive). Also, the results for the normalised cell number in test [2] (setting [4]) and in test [2] (setting [5]) were 0.95 and 0.91, respectively. Further, in test [3], the luciferase signal was 124 AU (inactive).

Regarding `O=C(O)C1(O)C[C@@H](O)C(O)[C@H](O)C1` (stereo not given in full), the inhibition in test [1] is 5.01% (inactive). The red/green cell ratio (normalised) in test [2] is 0.8 (inactive). The normalised cell number was found to be 1.27 in test [2] (setting [4]) and 1.02 in test [2] (setting [5]). Also, the luciferase signal in test [3] is 12 AU (inactive).

For the compound `C=CC(C1=CC(=O)C(OC)=CC1=O)c1ccc(OC)cc1` (stereo not given), the inhibition in test [1] is 9.18% (inactive). In test [2], the red/green cell ratio (normalised) is 0.93 (inactive). For the same compound, the normalised cell number in test [2] (setting [4]) was found to be 1.1; in test [2] (setting [5]), 1.03. Besides, the luciferase signal in test [3] was 36 AU (inactive).

As to `CC12CCCC(O)(C1)C1CC(C)(C)C1CC2` (stereo not given), in test [1], the inhibition is -1.62% (inactive). Moreover, the red/green cell ratio (normalised) in test [2] was 0.85 (inactive). The normalised cell number turned out to be 1.27 in test [2] (setting [4]) and 1.07 in test [2] (setting [5]). For the same compound, in test [3], the luciferase signal is 128 AU (inactive).

Consider `CC1=CCc2c(cc3oc(C)cc(=O)c3c2O)OC1`, for which the inhibition in test [1] is 0.892% (inactive). In test [2], the red/green cell ratio (normalised) is 1.1 (inactive). For the same compound, the normalised cell number in test [2] (setting [4]) came to 1.02; in test [2] (setting [5]) it was 1.12. In addition, in test [3], the luciferase signal was 16 AU (inactive).

For the compound `CC1(C)CC2C1CCC1(C)OC2(C)CCC1O` (stereo not given), the inhibition in test [1] was 12.8% (inactive). Besides, in test [2], the red/green cell ratio (normalised) was 1.07 (inactive). The normalised cell number in test [2] (setting [4]) came out at 0.96; in test [2] (setting [5]) it was 1.03. Further, the luciferase signal in test [3] was 100 AU (inactive).

Turning to `NCCC(=O)N[C@@H](Cc1cnc[nH]1)C(=O)O`, the inhibition in test [1] was -1.18% (inactive). Further, the red/green cell ratio (normalised) in test [2] is 1.1 (inactive). Further, the normalised cell number in test [2] (setting [4]) stood at 0.93; in test [2] (setting [5]), 1.03. Besides, the luciferase signal in test [3] was 100 AU (inactive).

With `Cn1c(=O)[nH]c(=O)c2[nH]cnc21`, the inhibition in test [1] is 5.61% (inactive). Besides, the red/green cell ratio (normalised) in test [2] is 0.93 (inactive). The normalised cell number in test [2] (setting [4]) came out at 1.22; in test [2] (setting [5]), 1.13. Besides, in test [3], the luciferase signal is 52 AU (inactive).

Regarding `COc1ccc(-c2coc3c(O)c(OC)ccc3c2=O)cc1`, the inhibition in test [1] is 11.6% (inactive). Besides, the red/green cell ratio (normalised) in test [2] is 0.97 (inactive). Further, the normalised cell number in test [2] (setting [4]) was determined as 1.1; in test [2] (setting [5]), 1.06. The luciferase signal in test [3] was 100 AU (inactive).

With `COc1ccc(C(=O)O)c(O)c1OC`, the inhibition in test [1] was 17.2% (inactive). The red/green cell ratio (normalised) in test [2] was 1.11 (inactive). Moreover, the normalised cell number in test [2] (setting [4]) came out at 1.01; in test [2] (setting [5]), 1.12. Besides, the luciferase signal in test [3] is 56 AU (inactive).

For the compound `C=C1CCC2C(CC2(C)C)C(=O)CCC1O` (stereo not given), in test [1], the inhibition was 28.4% (active). In addition, the red/green cell ratio (normalised) in test [2] is 1.02 (inactive). Moreover, the normalised cell number was determined as 0.93 in test [2] (setting [4]) and 0.96 in test [2] (setting [5]). For the same compound, the luciferase signal in test [3] is 132 AU (inactive).

With `Cc1cc(=O)oc2c(O)c(O)ccc12`, the inhibition in test [1] was -1.28% (inactive). Also, in test [2], the red/green cell ratio (normalised) is 1.02 (inactive). Moreover, the figures for the normalised cell number in test [2] (setting [4]) and in test [2] (setting [5]) were 0.87 and 0.89, respectively. In addition, the luciferase signal in test [3] is 44 AU (inactive).

With `CC12CCC3C(CC3(C)C)C(C)(CCC1=O)O2` (stereo not given), the inhibition in test [1] is 11.8% (inactive). Also, the red/green cell ratio (normalised) in test [2] was 1.12 (inactive). Besides, the normalised cell number in test [2] (setting [4]) was 0.97; in test [2] (setting [5]) it was 1.09. The luciferase signal in test [3] was 60 AU (inactive).
